Data as given in PubChem BioAssay AID1347076 (National Center for Advancing Translational Sciences (NCATS), 2019).
About 13,000 (3.2%) of roughly 400,000 compounds were called active. Inconclusive results (about 18%) are left out. The full list was thinned out, with actives kept by preference. A number with no mark means an inactive call. Calls come from the whole dose curve; as a rule, active = well fitted cell-killing curve with a large enough effect; inconclusive = small, poorly fitted or top-dose-only effect, or effect the other way; inactive = flat fitted curve, though single readings scatter.

assay: qHTS assay for MDR1-selective chemotherapeutics: Primary screen using the drug-selected MDR subline cells KB-V1; settings: KB-V1 MDR cells viability, CellTiter-Glo, 72 h; series mostly up to 46.1 µM; activity change, negative = cytotoxicity: at the top concentration; note: nearly all actives have a fitted effect of over 60% in size
In short: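 Cytotoxicity via CellTiter-Glo luminescence after 72 h compound exposure at 37 degrees C. Cells: drug-selected KB-V1 line, DMEM phenol-red free plus 10% FBS. Compounds tested at multiple concentrations; normalized data fitted to concentration-effect curves.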
% is set by controls: 0 for no effect and ±100 for the full control effect; potency is the fitted concentration of half-maximal effect.

SMILES	activity change, negative = cytotoxicity	Potency
Cc1ccc(Cn2c(=O)n(CCCC(=O)NCc3ccccc3Cl)c(=O)c3ccccc32)cc1	-1%	
O=S(=O)(c1ccc2c(c1)OCCO2)N1CCc2ccccc21	0%	
Oc1ccc(-c2nc3ccccc3nc2-c2ccc(O)cc2O)c(O)c1	8.6%	
COc1cc(Cl)c(C)cc1Nc1nnc(-n2nc(C)cc2C)c2ccccc12	-12.2%	
COc1ccc(S(=O)(=O)N2CCN(CC(=O)N3CCNC3=O)CC2)cc1OC	0%	
CC(=O)c1ccc(NC(=O)c2nc(-c3ccc(C)cc3)n3c2CCCCC3)cc1		20.6 µM (active)
COc1ccc(C(=O)Nc2nc(-c3ccc(S(=O)(=O)N4CCOCC4)cc3)cs2)cc1		16.4 µM (active)
Cn1ccc(NC(=O)Nc2ccc(Cl)cc2)n1	4.41%	
COc1cccc(C(=O)Nc2nc3ccc(S(C)(=O)=O)cc3s2)c1	-24.1%	
CCn1c(CNc2ccc(OC)cc2)nnc1SCC(=O)c1ccc(OC)cc1	-1.67%	
CC(=O)c1nn(-c2ccccc2)c(=Nc2ccccc2)cc1C	0.939%	
CCOC(=O)c1cc2cc(C)ccc2[nH]1	0.803%	
S=c1[nH]nc(-c2cc(-c3ccccc3)n[nH]2)n1/N=C/c1c2ccccc2cc2ccccc12	3.84%	
COc1cc(NC(=O)CCn2nc(C)cc2C)cc(OC)c1OC	4.5%	
CNC(=O)c1ccsc1NC(=O)c1ccc(S(=O)(=O)N2CCc3ccccc32)cc1	7.33%	
COCOCCn1cc(CN2CCS(=O)(=O)N(Cc3ccc(-c4ccccc4)cc3)C(CC(C)C)C2=O)nn1 (stereo unspecified)	-17.5%	
CC(C)(C)c1ccc(C(=O)NCc2ccco2)cc1	0%	
O=C(NCc1ccccn1)C1CCN(S(=O)(=O)c2ccc(Br)cc2)CC1	5.38%	
O=[N+]([O-])c1ccc2[nH]c3c(c2c1)CCCC3O (stereo unspecified)		20.6 µM (active)
Clc1cccc(Cc2c(-c3cccc(Cl)c3)nc3ccc(Cl)cn23)c1	12%	
O=C(NC1CCCC1)c1cc(-c2ccccc2)on1		16.4 µM (active)
Cc1ccn(CC(=O)N2N=C(C(F)F)CC2(O)C(F)F)n1 (stereo unspecified)	13.8%	
COc1ccccc1OCCOc1ccc(/C=N/n2cnnc2)cc1	13.5%	
Cc1nnc(SC(C)C(=O)c2c[nH]c3ccccc23)n1C1CC1 (stereo unspecified)	12.2%	
CCC(C)NC(=O)c1ccccc1NC(=O)c1ccccc1N(C)S(C)(=O)=O (stereo unspecified)	0%	
COc1cccc(C(NC(C)=O)c2nc(-c3cnc4ccccc4c3)cs2)c1 (stereo unspecified)	-6.5%	

SMILES	activity change, negative = cytotoxicity	Potency
CC(Sc1nnc2c(n1)C1CCC2(C)C1(C)C)C(=O)Nc1ccccc1 (stereo unspecified)		20.6 µM (active)
Cc1ccc([C@H]2C[C@H](O)[C@@H](n3cc(COC(=O)c4ccccc4)nn3)CN2C(=O)C2CCCCC2)cc1	0%	
O=C(NCc1ccc(F)cc1)c1cc(C2CCCCN2C(=O)C2CCCCC2)on1 (stereo unspecified)	-3.92%	
CN(CC(=O)Nc1ccccc1F)S(=O)(=O)c1ccc2c(c1)c(=O)n(C)c(=O)n2C	-0.676%	
O=C(COc1ccccc1F)Nc1nc(-c2ccccn2)cs1		4.61 µM (active)
Nc1ncnc2nnsc12	-6.07%	
CNC(=O)c1ccc(-c2nc(CN3CCc4ccccc43)c(C)o2)cc1	-20.6%	
Cn1c(-c2ccc(F)cc2)cnc1SCC(=O)NCc1ccco1	-15.2%	
Cc1ccc(S(=O)(=O)N2C[C@]3(O)C[C@@H]4C(=O)N(c5ccccc5)C(=O)[C@@H]4C[C@]3(OC(=O)NC3CC3)C2)cc1	75.5%	
Cc1ccc(NC(=O)CN(C)Cc2ccc(F)cc2)c([N+](=O)[O-])c1		9.2 µM (active)
CCCNC(=O)C1CC(=O)N(c2ccc(OCc3ccccc3)cc2)C1 (stereo unspecified)	-19.5%	
NS(=O)(=O)c1ccc(CCNC(=O)CCCCCn2c(=O)[nH]c3ccccc3c2=O)cc1	22.6%	
CNC(=S)N/N=C/c1ccc(OCc2ccccc2)c(Br)c1	-3.98%	
COc1ccc(-c2[nH]nc(-c3ccccc3)c2-c2nc3ccccc3[nH]2)cc1	-2.23%	
Cc1cc2oc(=O)cc(CN(C)Cc3ccccc3)c2cc1Cl	0.451%	
CC1CCCC(C)N1C(=O)COC(=O)c1ccccc1C(=O)c1ccccc1 (stereo unspecified)	-3.83%	
Cc1ccccc1OCCOc1ccc([N+](=O)[O-])cc1/C=N/n1cnnc1		8.2 µM (active)
Fc1ccc(-n2ncc3c(Nc4ccc(Oc5ccccc5)cc4)ncnc32)cc1	0%	
CN(c1ccccc1)S(=O)(=O)c1cc(C(=O)N2CCN(c3ncccn3)CC2)ccc1Cl		2.91 µM (active)
CN1c2ccc(C=O)c3c(C=O)ccc(c23)N(C)C1(C)C		18.4 µM (active)
COC(=O)[C@H]1C[C@H](OC(=O)NCc2ccccc2)[C@@]2(O)CN(S(=O)(=O)c3ccc(C)cc3)CC2[C@H]1C(=O)OC (stereo partly specified)	6.07%	
Cc1ccc(C(=O)OCC(=O)N2CCCCCC2)cc1S(=O)(=O)N1CCOCC1		14.6 µM (active)
C[C@@H]1CN([C@@H](C)CO)C(=O)CCCn2cc(nn2)CO[C@H]1CN(C)S(=O)(=O)c1ccc(-n2cccn2)cc1	9.14%	
O=S(=O)(c1cccc(C(F)(F)F)c1)N1CCN(c2nc(-c3cccs3)nc3ccccc23)CC1	-1.66%	
CCCn1c(NCc2ccccc2F)nc2ccccc21	-3.96%	
Cc1nc(C(F)(F)F)ccc1C(=O)N1CCC1(C)C(=O)NS(=O)(=O)c1ccccc1Cl (stereo unspecified)	0.0203%	

SMILES	activity change, negative = cytotoxicity	Potency
N#Cc1nc(NCc2ccc(Cl)c(Cl)c2)c2ncn(CCCO)c2n1	-9.95%	
Cc1ccn2c(-c3csc(Nc4ccc(C(=O)O)cc4)n3)c(C)nc2c1	-1.24%	
CCCCCc1c(C)nc(N2CCN(Cc3ccc4c(c3)OCO4)CC2)[nH]c1=O	8.37%	
Cc1ccc(CC2CC(=O)N(c3cc(C)ccc3C)C2=O)cc1 (stereo unspecified)	-2.95%	
COc1cccc(CNC(=O)CCC2CCCN(C(=O)c3cc(C)[nH]n3)C2)c1 (stereo unspecified)	0%	
CC(NCC(=O)Nc1ccccc1C(=O)NC1CC1)c1ccccc1Cl (stereo unspecified)		18.4 µM (active)
CCc1ccc(OCCCn2c(CCCNC(=O)C3CCCCC3)nc3ccccc32)cc1	-0.972%	
Nc1cc(C(=O)N2CCN(c3ccccc3Cl)CC2)ccc1N1CC2CC(C1)c1cccc(=O)n1C2 (stereo unspecified)	-1.97%	
Cc1ccc(NC(=O)C2CCCN2C(=O)OCc2ccccc2)cc1C (stereo unspecified)	-4.42%	
CCN(CCO)C(=S)Nc1cc(C(=O)OC)ccc1C(=O)OC	-19.1%	
Cc1nn(Cc2ccc(C(=O)N3N=C(C(F)F)CC3(O)C(F)F)cc2)c(C)c1[N+](=O)[O-] (stereo unspecified)		8.2 µM (active)
CNC(=O)c1sc(Nc2ccc(OCc3ccccc3)cc2)nc1C		8.2 µM (active)
CC[C@H]1CN2CCc3cc(OC)c(OC)cc3[C@@H]2C[C@@H]1C[C@H]1NCCc2cc(OC)c(OC)cc21		5.17 µM (active)
CC1(C(=O)Nc2ccccc2Br)CCN1C(=O)CC1CC1 (stereo unspecified)	4.78%	
O=C(NCCc1ccccc1)C1CCN(S(=O)(=O)c2ccc(Br)s2)CC1		2.06 µM (active)
COc1ccccc1-c1n[nH]nc1C1=CC(=O)CC(C)(C)C1	9.54%	
Cc1ccccc1CNC(=O)CSc1nnc(C)c2c(C)n(-c3ccccc3)nc12	-1.14%	
Cc1ccc2nc(-c3cccnc3)c(NC3CCCC3)n2c1		2.59 µM (active)
CC(C)Sc1oc(-c2cccs2)nc1S(=O)(=O)c1ccc(Cl)cc1	-19.7%	
O=C(NCCO)c1cccc(-c2cccc3nccn23)c1	2.1%	
COc1ccc(CCNC(=O)CCCCn2c(=O)c3ccccc3n(Cc3ccccc3C)c2=O)cc1OC	-3.1%	
COc1cccc(Cn2cc(/C=N/NC(=O)c3cc(O)cc(O)c3)c3ccccc32)c1	-23.7%	
CC1(Oc2ccc(Cl)cc2)CCN(Cc2csc3ccccc23)C1 (stereo unspecified)	6.11%	
CC(=O)c1ccc(NC(=O)CSc2nc3ccccc3c(=O)n2CCCN2CCOCC2)cc1	-11.8%	
COC(=O)c1ccc2nc(-c3ccc(OC)c(OC)c3)c(Cc3ccccc3)n2c1	-3.03%	
COC(=O)c1ccccc1NC(=O)Cn1c(=O)cc(C)c2c(C)nn(-c3cccc(Cl)c3C)c21	3.13%	

SMILES	activity change, negative = cytotoxicity	Potency
COc1ccc(C(O)c2nc(-c3ccc(OC)nc3)cs2)cc1 (stereo unspecified)	-18.5%	
O=C(Nc1cccc(Cl)c1)c1cc([N+](=O)[O-])ccc1N1CCN(CCO)CC1	-0.872%	
COc1ccc(NC(=O)C2(C)Cc3c(-c4ccc(C(N)=O)cc4)ccnc3O2)cc1 (stereo unspecified)	-8.96%	
COc1ccc(C(=O)NNC(=S)NC(=O)c2ccccc2)cc1	-22.6%	
CCOC(=O)N1C(=O)C[C@](Sc2ccc(C)cc2)(C(=O)OC)[C@H]1c1ccccc1	0%	
O=C(NNS(=O)(=O)c1ccc(Cl)cc1)C1CCN(Cc2ccccc2)CC1	-3.31%	
CCCCCCNC(=O)O[C@H]1CN(C(=O)OC(C)C)N(C(=O)OC(C)C)[C@@H]2CN(S(=O)(=O)c3ccc(C)cc3)C[C@]12O	-29.2%	
NC1=NC(=O)C(Cc2cccc(Cl)c2Cl)S1 (stereo unspecified)		18.4 µM (active)
COC(=O)[C@]12CCCCC=C1N(Cc1ccco1)C(=O)[C@H](CC(=O)NCC1CCCCC1)C2	6.39%	
COc1ccc(C(=O)N[C@H](C(=O)NCc2ccccc2)C(C)C)cc1	0%	
COc1ccc(N2CCN(C(=O)C3CCN(C(=O)c4ccccc4Cl)CC3)CC2)cc1	-0.446%	
CS(=O)(=O)c1cccc(-c2ccc3nncn3c2)c1	-2.98%	
CN(C)c1ccc(/C=C/c2sc3ccccc3[n+]2C)cc1	13.9%	
Cn1cnc(S(=O)(=O)N2C[C@@H](O)COC[C@@H]3O[C@H](CC(=O)NC4CCC4)CC[C@H]32)c1	0.239%	
CCc1c(C)nc(N2CCN(Cc3ccccc3)CC2)[nH]c1=O	-7.43%	
Cc1csc[n+]1CCC1CCCCC1	5.44%	
CC1CCCN(CCOCCOc2ccccc2-c2ccccc2)C1 (stereo unspecified)		20.6 µM (active)
CN(C)CCN1CCN(c2cc(-c3cccc(Cl)c3)nc3ccnn23)CC1	7.25%	
CCOc1ccc2nc(N3CCCN(C(=O)Nc4ccccc4C)CC3)c(C#N)cc2c1		18.4 µM (active)
Cc1nn(-c2ccccc2)nc1C(=O)OCC(=O)N1CCCCC1C (stereo unspecified)		23.1 µM (active)
CCCCCCC1(C)NC(c2ccc3c(c2)OCO3)=CC(c2ccccc2O)N1 (stereo unspecified)	21.4%	
CC(C)c1ccc(S(=O)(=O)NC2CCCC2)cc1	-29.7%	
Cc1ccc(N(CC(=O)NCC(C)c2ccccc2)S(=O)(=O)N(C)C)cc1 (stereo unspecified)	3.58%	
